These results are taken from PubChem BioAssay (NCATS).

Records with an inconclusive call do not appear. A number with no mark means an inactive call. Activity calls are given as the source filed them. The call rests on the fitted dose curve; in most records, active means well fitted inhibition curve with a large enough effect; inconclusive means small, poorly fitted or top-dose-only effect; inactive means no such curve, though single readings can be large or run the other way.
Potency means the concentration at half of the fitted maximal effect.

This assay in a line: S16 Schwann cell PMP22 intronic element firefly luciferase assay (AID 624032). Further: nearly all actives have a fitted effect of over 30% in size. As to conditions: S16 rat Schwann cells, PMP22 element FLuc, 24 h; series mostly up to 57.5 µM; activity change, negative = inhibition: at the top concentration. The method, boiled down: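 Luciferase reporter of PMP22 intronic-element expression in stably transfected S16 rat Schwann cells, read by ONE-Glo luminescence after 24 h compound exposure at 37 C. Activity scaled between DMSO (0%) and positive-control PTC124; concentration-effect curves quality-classified.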
For `O=C(O)CC(O)C(=O)O` (stereo not drawn), the “activity change, negative = inhibition” value was 25%.

Turning to `O=C1OC(OC(=O)c2cccnc2Nc2cccc(C(F)(F)F)c2)c2ccccc21` (stereo not drawn), the Potency was 7.21 µM (active).

`Cc1ncc(COP(=O)(O)O)c(C=O)c1O`: the “activity change, negative = inhibition” value was -8.06%.

As for `COc1cc(C(=O)N2CCOCC2)cc(OC)c1OC`, the Potency entry was “inactive”.

As for `Nc1nc2c(ncn2CCC(CO)CO)c(=O)[nH]1`, the “activity change, negative = inhibition” value is 13.7%.

For `O=C1NS(=O)(=O)c2ccccc21`, the “activity change, negative = inhibition” value was 12.4%.

Regarding `CCCOC(=O)c1ccccc1`, the “activity change, negative = inhibition” value was 16%.

With `NC(CSCC(=O)O)C(=O)O` (stereo not drawn), the “activity change, negative = inhibition” value was -2.1%.

Regarding `CCCCc1ncc(/C=C(\Cc2cccs2)C(=O)O)n1Cc1ccc(C(=O)O)cc1`, the “activity change, negative = inhibition” value is 13.4%.

Consider `Nc1ccc(S(=O)(=O)Nc2ccc(Cl)nn2)cc1`, for which the “activity change, negative = inhibition” value was 3.75% [at 25.7 µM].

In the case of `NCC(=O)CCC(=O)O`, the “activity change, negative = inhibition” value is -7.18%.

For `Nc1ccc(S(=O)(=O)NC(=O)c2ccccc2)cc1`, the “activity change, negative = inhibition” value is 6.13% [at 25.7 µM].

Consider `NC(=O)NC(=O)Cc1ccccc1`, for which the “activity change, negative = inhibition” value was -21.7%.

With `O=C(O)CN1C(=O)c2cccc3cccc(c23)C1=O`, the “activity change, negative = inhibition” value is -28%.

For `Cc1c(Cl)cccc1Nc1ccccc1C(=O)O`, the “activity change, negative = inhibition” value was -17.8%.

On to `CCn1cc(C(=O)O)c(=O)c2cnc(N3CCNCC3)nc21`, for which the Potency is 7.75 µM (active).

For `c1ccc(CN(CC2=NCCN2)c2ccccc2)cc1`, the “activity change, negative = inhibition” value is -9.13%.

`CCOC(=O)[C@H](CCc1ccccc1)N[C@@H](C)C(=O)N1C(=O)N(C)C[C@H]1C(=O)O`: the “activity change, negative = inhibition” value is -1.27%.

Take `COc1cc2[nH]c(=O)[nH]c(=O)c2cc1OC`: the “activity change, negative = inhibition” value was -13.7% [at 25.7 µM].

In the case of `CC1(C)CO[C@@H](CC(=O)O)CN1`, the “activity change, negative = inhibition” value is 7.85%.

As for `COc1cc(C)c(Cc2cnc(N)nc2N)cc1OC`, the “activity change, negative = inhibition” value is 0.102%.

Regarding `CC1(C)OC(=O)NC1=O`, the “activity change, negative = inhibition” value was 25.4%.

For the molecule `COc1ccc(S(=O)(=O)Nc2nnc(CC(C)C)s2)cc1`, the Potency entry was “inactive”.
